# Assay results: PubChem BioAssay
# Values joined by “and” are separate entries in the source; they are usually repeats but may differ in a detail not shown here. Identical values can stand only once. Active and inactive are the calls of the source. Unless noted, no stated cut-off is given here; in the data, active means parasite load remaining mostly below about 12% (no sharp cut-off); inactive means mostly above about 10%.
# What was measured:
# [1] = liver-stage malaria parasite growth inhibition, primary screen, cell-based, HepG2, luciferase luminescence, HepG2 viability (AID 624349);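 further: 100% = mean of DMSO negative control wells on the same plate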; details: P. berghei liver stage in HepG2, luciferase luminescence, concentration not given here; parasite load remaining: stronger effect = lower value; viability: measured here: HepG2 viability without parasites
# [2] = stimulators of nuclear beta-catenin in C2C12, primary screen, imaging, WNT3A-conditioned medium, mouse C2C12, NPC library (AID 1117326; in the data active means nuclear beta-catenin stimulation mostly above about 4.2%, no sharp cut-off; inactive means mostly below about 10%); details: stronger effect = higher value
# [3] = tested on: Hepatitis C virus NS3 helicase; assay: HCV NS3 helicase inhibitors, primary screen, biochemical, fluorescence polarization, LOPAC1280 library (AID 687035; in the data active means inhibition above about 37%); details: Purified HCV NS3 helicase, Cy5-dT15 ssDNA binding fluorescence polarization; stronger effect = higher value; concentration not given here
# [4] = Cy5 fluorescence quenching or enhancement artefacts, artefact control for HCV NS3 helicase inhibitor project, biochemical, LOPAC1280 (AID 687037; call rule not given here); details: Cy5-DNA-NS3h complex fluorescence interference counterscreen
Structure (SMILES),parasite load remaining [1],viability [1],nuclear beta-catenin stimulation ([2]; at 10 µM),"nuclear beta-catenin stimulation ([2]; stimulation, at 2 µM)",inhibition [3],fluorescence ratio (interference) [4]
Nc1ncnc2c1ncn2[C@@H]1O[C@H](CO)[C@@H](O)[C@H]1O,102% (inactive) and 72.2% (inactive),77.4% and 98.9%,10.9% (inactive),1.8%,–,–
COc1cccc(OC)c1C(=O)N[C@@H]1C(=O)N2[C@@H]1SC(C)(C)[C@@H]2C(=O)O,72.2% (inactive) and 53.5% (inactive),72.9% and 91.1%,-0.9% (inactive),-1.1%,–,–
O=C(Nc1ccc([N+](=O)[O-])cc1Cl)c1cc(Cl)ccc1O,-1.67% (inactive) and -1.04% (inactive) and -2.1% (inactive),26.1% and 53.7% and 67.1%,56.2% (active),33.1%,-2% (inactive),1 (inactive)
CCn1cc(C(=O)O)c(=O)c2cnc(N3CCNCC3)nc21,87.7% (inactive) and 144% (inactive),98.7% and 73%,1.9% (inactive),4.3%,–,–
COC(=O)Nc1nc2ccc(S(=O)c3ccccc3)cc2[nH]1 (centres undefined),162% (inactive) and 87.1% (inactive) and 49.8% (inactive),85.8% and 93.1% and 68.5%,57.7% (active),58.1%,–,–
NCCS,22.7% (inactive) and 38.2% (inactive),94.3% and 106%,0.2% (inactive),3.8%,-2% (inactive),1 (inactive)
CCCc1cc(C(N)=S)ccn1,145% (inactive) and 18.2% (inactive),83.8% and 63%,0.2% (inactive),2%,–,–
C=CCc1ccc(O)c(OC)c1,91.2% (inactive) and 49.1% (inactive),77.2% and 96.4%,1.1% (inactive),4.6%,–,–
CO[C@@]12[C@H](COC(N)=O)C3=C(C(=O)C(C)=C(N)C3=O)N1C[C@@H]1N[C@@H]12,-0.17% (inactive),11%,26.8% (inactive),11.6%,–,–
COc1cc2c3cc1Oc1cc(ccc1O)C[C@@H]1c4c(cc(OC)c(O)c4Oc4ccc(cc4)C[C@@H]3N(C)CC2)CC[N+]1(C)C,55.9% (inactive) and 65.3% (inactive),118% and 192%,3.1% (inactive),-0.1%,–,–
Cc1cc2c(C(C)C)c(O)c(O)c(C=O)c2c(O)c1-c1c(C)cc2c(C(C)C)c(O)c(O)c(C=O)c2c1O,56.7% (inactive),83.7%,64.5% (active),6.3%,-1% (inactive),0.9 (inactive)
Nc1ncnc2nc[nH]c12,110% (inactive) and 37.4% (inactive),91.6% and 128%,-2.6% (inactive),-0.4%,–,–
CSc1ccc2c(c1)C(N1CCN(C)CC1)Cc1ccccc1S2 (centres undefined),74.1% (inactive) and 71.4% (inactive) and 63.7% (inactive),72.2% and 69.9% and 104%,61.9% (active),1.4%,-5% (inactive),0.9 (inactive)
COc1ccnc(CS(=O)c2nc3ccc(OC(F)F)cc3[nH]2)c1OC (centres undefined),154% (inactive) and 46.8% (inactive) and 36.5% (inactive),91.7% and 94.9% and 116%,-0.4% (inactive),1.1%,–,–
Cc1oncc1C(=O)Nc1ccc(C(F)(F)F)cc1,174% (inactive) and 159% (inactive) and 30% (inactive),94.2% and 84.7% and 88.5%,15.4% (inactive),3.9%,-2% (inactive),1 (inactive)
CN(C)[C@@H]1C(=O)C(C(N)=O)=C(O)[C@@]2(O)C(=O)C3=C(O)c4c(O)ccc(Cl)c4[C@@H](O)[C@H]3C[C@@H]12,68.4% (inactive) and 96.7% (inactive) and 81.2% (inactive),95.5% and 71.1% and 88.6%,6.3% (inactive),4.3%,-3% (inactive),1 (inactive)
O=C(OCc1ccccc1)c1ccccc1,82.1% (inactive) and 33.8% (inactive),68.9% and 89.1%,0.4% (inactive),2.2%,–,–
CC(=O)N[C@@H](CS)C(=O)O,106% (inactive) and 79.1% (inactive),72.7% and 91.5%,2.6% (inactive),-1.4%,0% (inactive),0.9 (inactive)
CC(=O)Nc1ccc(O)cc1,99.6% (inactive) and 108% (inactive) and 46.1% (inactive),106% and 78.8% and 112%,-0.4% (inactive),-0.2%,–,–
C[C@H]1c2cccc(O)c2C(O)=C2C(=O)[C@]3(O)C(O)=C(C(N)=O)C(=O)[C@@H](N(C)C)[C@@H]3[C@@H](O)[C@@H]21,95% (inactive) and 57.5% (inactive) and 31.3% (inactive),76.2% and 97.6% and 73.5%,-0.3% (inactive),3.8%,-1% (inactive),1 (inactive)
CC(=O)O[C@]1(C(C)=O)CC[C@H]2[C@@H]3C=C(Cl)C4=CC(=O)[C@@H]5C[C@@H]5[C@]4(C)[C@H]3CC[C@@]21C,8.85% (inactive),69%,1.2% (inactive),1.7%,-1% (inactive),0.9 (inactive)
OCc1ccccc1O,91.8% (inactive) and 36.5% (inactive),78.7% and 97.3%,0.4% (inactive),1.3%,–,–

Structure (SMILES),parasite load remaining [1],viability [1],nuclear beta-catenin stimulation ([2]; at 10 µM),"nuclear beta-catenin stimulation ([2]; stimulation, at 2 µM)",inhibition [3],fluorescence ratio (interference) [4]
O=C(O)c1ccc(S(=O)(=O)N(Cl)Cl)cc1,101% (inactive) and 53.6% (inactive),75.7% and 97.7%,0.3% (inactive),1.7%,–,–
Nc1nccs1,56.3% (inactive),97.8%,-1.6% (inactive),0.3%,–,–
Cc1cn[nH]c1,51% (inactive),102%,-2.1% (inactive),-2%,-3% (inactive),0.9 (inactive)
CCCCC1C(=O)N(c2ccccc2)N(c2ccccc2)C1=O,85.8% (inactive) and 69.9% (inactive) and 33.4% (inactive),73% and 101% and 70.5%,-2% (inactive),-0.9%,-4% (inactive),1 (inactive)
Cn1cnc2c1c(=O)[nH]c(=O)n2C,101% (inactive) and 137% (inactive) and 62.6% (inactive),101% and 74.3% and 103%,0.9% (inactive),1%,-5% (inactive),1 (inactive)
O=C1CCc2cc(OCCCCc3nnnn3C3CCCCC3)ccc2N1,56.8% (inactive) and 129% (inactive) and 31.4% (inactive),104% and 87.2% and 96.2%,1.1% (inactive),1%,-1% (inactive),1 (inactive)
Clc1ccc(C(c2ccccc2Cl)C(Cl)Cl)cc1 (centres undefined),2.27% (inactive),80.1%,4.5% (inactive),0.2%,-4% (inactive),0.9 (inactive)
NCCS(=O)(=O)O,52.5% (inactive),97.6%,5.3% (inactive),2.5%,-4% (inactive),0.9 (inactive)
Cc1cc(N)c2ccccc2[n+]1CCCCCCCCCC[n+]1c(C)cc(N)c2ccccc21,4.91% (inactive) and -3.56% (inactive) and 27.5% (inactive),97.2% and 73.1% and 69.2%,25% (inactive),-0.1%,2% (inactive),0.9 (inactive)
CNC1(C)C2CCC(C2)C1(C)C (centres undefined),95.9% (inactive) and 84% (inactive),76% and 101%,0.3% (inactive),-2.6%,0% (inactive),0.9 (inactive)
O=NN(CCCl)C(=O)NCCCl,30.7% (inactive),104%,4.9% (inactive),1.3%,-4% (inactive),1 (inactive)
O=c1c(O)c(-c2ccc(O)c(O)c2)oc2cc(O)cc(O)c12,49.9% (inactive) and 67.9% (inactive),108% and 73.7%,2.6% (inactive),1.7%,2% (inactive),0.9 (inactive)
COc1cc2c(cc1OC)-c1cc(=Nc3c(C)cc(C)cc3C)n(C)c(=O)n1CC2,22.9% (inactive),56.5%,1.1% (inactive),-0.6%,1% (inactive),0.9 (inactive)
NCCCCCC(=O)O,112% (inactive) and 74.1% (inactive) and 56.9% (inactive),104% and 74.3% and 90.5%,2.8% (inactive),-1%,1% (inactive),0.9 (inactive)
Cn1c(=O)c2c(ncn2C)n(C)c1=O,89.2% (inactive) and 70.9% (inactive),73.1% and 94.9%,0.2% (inactive),3.1%,-2% (inactive),1 (inactive)
CC(=O)OCC1=C(C(=O)O)N2C(=O)[C@@H](NC(=O)Cc3cccs3)[C@H]2SC1,98.3% (inactive) and 75.9% (inactive) and 62% (inactive),104% and 75.3% and 99.8%,2.4% (inactive),4.2%,0% (inactive),1 (inactive)
C[N+]1(CCCCC[N+]2(C)CCCC2)CCCC1,24.8% (inactive) and 111% (inactive) and 94.9% (inactive),48.6% and 96% and 89.3%,-1.8% (inactive),0.5%,4% (inactive),1 (inactive)
CCCCNc1c(C(=O)OCC)c(C)nc2c1cnn2CC,80.1% (inactive),77.6%,-0.5% (inactive),1.7%,-5% (inactive),1 (inactive)
COC(=O)[C@@H]1[C@H]2C[C@H]3c4[nH]c5ccccc5c4CCN3C[C@@H]2CC[C@@H]1O,80.6% (inactive) and 73.2% (inactive) and 41.3% (inactive),101% and 81.3% and 96.5%,1% (inactive),0.4%,0% (inactive),1.1 (inactive)
NC(N)=NC(=O)Cc1c(Cl)cccc1Cl,29.4% (inactive) and 52.8% (inactive) and 54.1% (inactive),118% and 76.4% and 154%,-0.4% (inactive),2.6%,1% (inactive),1 (inactive)
C#CCN(C)Cc1ccccc1,33.9% (inactive) and 101% (inactive) and 59.8% (inactive),48.5% and 89.5% and 94.1%,2.1% (inactive),3.2%,-3% (inactive),1 (inactive)
CCN(CC)C(C)CN1c2ccccc2Sc2ccccc21 (centres undefined),77.1% (inactive) and 61.6% (inactive) and 39% (inactive),89.3% and 65.2% and 91.5%,3.4% (inactive),0.5%,-1% (inactive),1 (inactive)
